Reference: PubChem BioAssay (NCI)
This is part of a sample that, as a whole, favours compounds with a hit. Of some 83,000 tested, about 20% had one in any assay.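 Treatment: one concentration, 48 hours, 96-well format. Scoring: percent growth, with anything below 10 considered active.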 Unmarked numbers belong to inactive results. The source made the active and inactive calls.

Tests used:
Experiment in all cases: NCI-60 one-dose screen, 48 h (100 = growth as untreated, 0 = no growth, -100 = all killed)
Conditions in all cases: 10 µM unless noted
SK-MEL-2 melanoma = tested on: SK-MEL-2 melanoma
EKVX NSCLC = tested on: EKVX NSCLC
SN12C renal = tested on: SN12C renal
UO-31 renal = tested on: UO-31 renal
TK-10 renal = tested on: TK-10 renal
ACHN renal = tested on: ACHN renal
CAKI-1 renal = tested on: CAKI-1 renal
A498 renal = tested on: A498 renal
MOLT-4 leukemia = tested on: MOLT-4 leukemia
SR leukemia = tested on: SR leukemia
RPMI-8226 leukemia = tested on: RPMI-8226 leukemia
OVCAR-8 ovarian = tested on: OVCAR-8 ovarian
OVCAR-5 ovarian = tested on: OVCAR-5 ovarian
OVCAR-4 ovarian = tested on: OVCAR-4 ovarian
IGROV1 ovarian = tested on: IGROV1 ovarian
OVCAR-3 ovarian = tested on: OVCAR-3 ovarian
HS 578T breast = tested on: HS 578T breast
NCI/ADR-RES ovarian = tested on: NCI/ADR-RES ovarian
CCRF-CEM leukemia = tested on: CCRF-CEM leukemia
SK-OV-3 ovarian = tested on: SK-OV-3 ovarian

SMILES	growth (SK-MEL-2 melanoma)	growth (EKVX NSCLC)	growth (SN12C renal)	growth (UO-31 renal)	growth (TK-10 renal)	growth (ACHN renal)	growth (CAKI-1 renal)	growth (A498 renal)	growth (MOLT-4 leukemia)	growth (SR leukemia)	growth (RPMI-8226 leukemia)	growth (OVCAR-8 ovarian)	growth (OVCAR-5 ovarian)	growth (OVCAR-4 ovarian)	growth (IGROV1 ovarian)	growth (OVCAR-3 ovarian)	growth (HS 578T breast)	growth (NCI/ADR-RES ovarian)	growth (CCRF-CEM leukemia)	growth (SK-OV-3 ovarian)
ClC(Cl)c1nc(-c2cccnc2)n2nc(-c3ccccc3)cc2n1	87.6%	15.1%	41.7%	59.9%	27.3%	-5.02% (active)	-2.31% (active)	58.5%	15%	13.4%	33.2%	27.7%	7.66% (active)	9.31% (active)	13.9%	-47.5% (active)	51.6%	-11.2% (active)	–	–
CCN1C(=O)N(CC)C2C1NN=c1s/c(=C\c3cccnc3)c(=O)n12 (stereo unspecified)	51.5%	45.5%	45.2%	46.8%	80.7%	42.9%	47.5%	–	26.5%	15.1%	47.5%	35.8%	42.1%	44.1%	30.7%	-22.9% (active)	19.7%	16.2%	14.1%	42.7%
Cc1ccc(NS(=O)(=O)c2cc(C)ccc2C)cc1	20.3%	55.4%	60.8%	65.5%	58.5%	70.7%	25.3%	38.7%	–	–	13.6%	54.8%	82.8%	92.6%	53.8%	3.62% (active)	–	2.96% (active)	–	56.3%
Clc1cc(Cl)cc(-c2ccc(-c3ccc(/C=N/NC4=NCCN4)cc3)s2)c1	101%	92.6%	25.9%	53.6%	47%	59%	58.4%	88%	14.7%	8.3% (active)	9.95% (active)	85%	95.2%	81%	43.3%	14.2%	82.1%	–	–	–
c1ccc(-c2nc(N3CCNCC3)c3nc(-c4ccccc4)oc3n2)cc1	93.3%	74.3%	-92.2% (active)	-91.6% (active)	-85.3% (active)	-99.2% (active)	-85.3% (active)	80.6%	-34.6% (active)	0.501% (active)	–	-30.5% (active)	-1.51% (active)	-65.1% (active)	-83.6% (active)	-90.6% (active)	88.9%	-69.2% (active)	–	–
N/C(=N\C(N)=N\c1nc2ccccc2s1)c1ccncc1	41%	78.9%	72.6%	64.2%	109%	75.8%	44.9%	–	45.2%	19.7%	45.8%	75.6%	96.6%	100%	58.2%	39.7%	80.3%	33%	63%	89.4%
COc1ccc(-c2ccc(-c3ccc(-c4ccc(C(=N)N)cc4)s3)s2)cc1OC	105%	-8.09% (active)	91.7%	74.4%	-78.8% (active)	95.5%	93.2%	48.6%	14.6%	6.75% (active)	–	101%	-12.2% (active)	–	15.7%	-64.9% (active)	89.6%	84%	–	–
COc1ccc(/C=C2\Oc3cc(OCCCN4CCCC4)ccc3C2=O)cc1	100%	89.6%	90.4%	73.9%	95.2%	92.6%	91.6%	–	72.2%	-28.4% (active)	86.9%	95.9%	92.9%	90.1%	88.4%	94.3%	89.3%	96.2%	52.3%	106%
c1ccc(Nc2nc(Nc3ccccc3)nc(Nc3ccccc3)n2)cc1	85.8%	77.9%	100%	55.5%	74.6%	91.9%	85%	79%	65.7%	69.8%	74.5%	–	97.1%	81.2%	62.5%	96.4%	107%	77.9%	–	92.7%
ClC(Cl)c1nc(-c2ccccc2)nc2cc(-c3ccccc3)nn12	103%	58.6%	72.1%	58.7%	21.6%	46.2%	50.6%	80.7%	101%	90.7%	17.3%	81.3%	121%	63.4%	67%	-9.5% (active)	63%	54.6%	–	–
COc1cccc(/C=C2\Oc3cc(OCCCN4CCCC4)ccc3C2=O)c1OC	105%	93%	95.2%	79.3%	104%	102%	93.1%	–	91.5%	70.8%	88.6%	94%	94.9%	99.9%	96.1%	99%	93.9%	97.3%	85.1%	110%
CCCCN(CCCC)c1ccc(C(=N)c2ccc(N(CCCC)CCCC)cc2)cc1	-79.1% (active)	-13.9% (active)	-94.1% (active)	-71.1% (active)	-83.9% (active)	-100% (active)	-37.6% (active)	-25.7% (active)	–	–	-74.3% (active)	-82.1% (active)	-82.4% (active)	–	-53.5% (active)	-99.2% (active)	-45% (active)	-87.5% (active)	–	-22.6% (active)
N=C(N)c1ccc(-c2ccc(-c3cncc4ccccc34)s2)cc1F	-40.4% (active)	-77% (active)	-93.1% (active)	-87.3% (active)	-91.2% (active)	-97.5% (active)	-87.5% (active)	73.8%	-24.6% (active)	-3.96% (active)	–	-51.6% (active)	-94.7% (active)	-78.6% (active)	-87.5% (active)	-91.6% (active)	88.9%	1.93% (active)	–	–
C=COC(=O)CCCCCCCCC	108%	94.1%	106%	85.7%	109%	104%	92.8%	96.4%	–	–	100%	–	111%	109%	97.1%	120%	102%	103%	–	–
Cc1ccc(-c2nc(C(Cl)Cl)n3nc(-c4ccccc4)cc3n2)cc1	55.9%	35.3%	70.4%	46.9%	-68.6% (active)	3.72% (active)	4.32% (active)	77.8%	103%	87.6%	2.55% (active)	35.3%	120%	48%	56.4%	-83.7% (active)	31.5%	18.8%	–	–
O=C1NC(=C(Cl)Cl)/C(=N/S(=O)(=O)N2CCC(C3(C(F)(F)F)N=N3)CC2)N1	101%	89.6%	87.7%	85.7%	97%	103%	74.5%	94.9%	54.9%	13.3%	23.9%	96.2%	105%	98.1%	43.5%	40%	95.8%	106%	–	–
N#Cc1c(-c2ccccc2)cc(-c2ccccc2)n(CC(=O)NO)c1=O	34.5%	41.7%	47.8%	25.2%	73.1%	43.3%	20.8%	–	-5.67% (active)	2.74% (active)	23.2%	67.7%	69.3%	50.6%	-61.4% (active)	30%	39.4%	11.5%	-19.2% (active)	107%
CC(O)CN1CCCCC1 (stereo unspecified)	113%	105%	96.8%	86.3%	110%	108%	95.7%	94.5%	–	–	113%	105%	110%	109%	106%	105%	113%	106%	–	107%
